Source: PubChem BioAssay (NCATS)
Records with an inconclusive call do not appear. Unmarked numbers belong to inactive results. Active and inactive are the calls of the source. Calls follow the shape of the dose curve; as a rule, active = well fitted curve in the direction sought with a large enough effect; inconclusive = small, poorly fitted or top-dose-only effect, or another doubt; inactive = no such curve, though single readings can be large; an effect the other way counts as inactive or inconclusive.

System: HEK293T
Test: qHTS assay to identify novel small-molecules to repurpose for Merkel cell carcinoma treatment (AID 1296009); also: nearly all actives have a fitted effect of over 60% in size
Conditions: MCC and control cell lines, CellTiter-Glo viability, 72 h; series mostly up to 44.8 µM
Summary of the method: (§1)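 Cell viability measured by CellTiter-Glo following 72 hr compound treatment at 37 degree celsius, with NPC and MIPE libraries tested in 8- and 11-point concentration series.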
Potency is read from the fitted curve at half-maximal effect.

Row | Structure (SMILES) | outcome | Potency
1 | CC(=O)c1c(C)cc(O[C@@H]2O[C@H](CO)[C@@H](O)[C@H](O)[C@H]2O)cc1O | inactive | –
2 | COc1c(C(CC(C)C)OC(C)=O)ccc(Oc2c(O)cc(C)cc2/C=C/C(C)=O)c1C(=O)O (centres undefined) | inactive [at 17.4 µM] | –
3 | COc1ccccc1CC(C(=O)O)N(C)C(=O)c1ccccc1 (centres undefined) | inactive | –
4 | O=C(/C=C/c1ccc(O)cc1)O[C@H]1[C@@H]2C=CO[C@@H](O[C@@H]3O[C@H](CO)[C@@H](O)[C@H](O)[C@H]3O)[C@@H]2[C@@]2(CO)O[C@@H]12 | inactive [at 17.4 µM] | –
5 | OCC1OC(Oc2cc(O)c3c(c2)OC(c2ccc(O)cc2)C(O)C3)C(O)C1O (centres undefined) | inactive [at 17.4 µM] | –
6 | CC(c1c[nH]c2ccccc12)C(O)C(=O)O (centres undefined) | inactive | –
7 | CCOc1c2c(c(OCC)c3ccccc13)C(=O)N(c1ccc(CC(=O)NS(=O)(=O)c3ccccc3)cc1)C2 | inactive | –
8 | COC1CC(=O)C23C(=O)NC(CC(C)C)C2C(C)C(C)=CC3/C=C(\C)CCC1O (centres undefined) | inactive [at 17.4 µM] | –
9 | C=CC1(C)CC(OC(=O)C(=C)C(O)COC(C)=O)C(C(=C)C(=O)OC)C(O)C1C(=C)CO (centres undefined) | inactive [at 17.4 µM] | –
10 | CCC(C)(O)C(O)C(=O)OCc1ccc(O[C@@H]2O[C@H](CO)[C@@H](O)[C@H](O)[C@H]2O)cc1 (some centres undefined) | inactive [at 17.4 µM] | –
11 | NC(=O)[C@H]1CCCCc2c1[nH]c1ccc(Cl)cc21 | inactive [at 17.4 µM] | –
12 | CCC[C@@H]1C[C@@H](C(=O)N[C@H](C(C)Cl)[C@H]2O[C@H](SC)[C@H](O)[C@@H](O)[C@H]2O)N(C)C1 (some centres undefined) | inactive | –
13 | CC(C)CC(=O)OC[C@H]1O[C@@](COC(=O)CC(C)C)(O[C@H]2O[C@H](CO)[C@@H](O)[C@H](O)[C@H]2OC(=O)CC(C)C)[C@@H](OC(=O)CC(C)C)[C@@H]1O | inactive [at 17.4 µM] | –
14 | CC(CO[C@@H]1O[C@H](COC(=O)/C=C/c2ccc(O)c(O)c2)[C@@H](O)[C@H](O)[C@H]1O)C1(O)COC(=O)C1 (some centres undefined) | inactive [at 17.4 µM] | –
15 | COc1cc(/C=C/C(=O)O[C@H]2[C@H](OC(=O)/C=C/c3cc(OC)c(O)c(OC)c3)O[C@H](CO[C@@H]3O[C@H](CO)[C@@H](O)[C@H](O)[C@H]3O)[C@@H](O)[C@@H]2O)ccc1O | inactive [at 17.4 µM] | –
16 | O=C(CCO[C@@H]1O[C@H](CO)[C@@H](O)[C@H](O)[C@H]1O)c1ccc(O)cc1 | inactive | –
17 | CC1NC(=O)C(Cc2c[nH]c3ccccc23)NC1=O (centres undefined) | inactive | –
18 | CC1=CC(=O)OC(C)(CC(C)(O)C(=O)O)C1 (centres undefined) | inactive | –
19 | COc1ccc(C[C@H](N)C(=O)N[C@H]2[C@@H](O)[C@H](n3cnc4c(N(C)C)ncnc43)O[C@@H]2CO)cc1 | – | 1.16 µM (active)

System: NIH3T3
Test: as above
Conditions: MCC and control cell lines, CellTiter-Glo viability, 72 h; at 44.8 µM (top of the series) unless noted
Summary of the method: as §1

Row | Structure (SMILES) | outcome
20 | Cc1onc(-c2ccccc2)c1C(=O)N[C@@H]1C(=O)N2[C@@H]1SC(C)(C)[C@@H]2C(=O)O | inactive
21 | CCC[C@@H]1C[C@@H](C(=O)N[C@@H]([C@H]2O[C@H](SC)[C@H](OP(=O)(O)O)[C@@H](O)[C@H]2O)[C@H](C)Cl)N(C)C1 | inactive [at 17.4 µM]
22 | CN1Cc2c(N)cccc2C(c2ccccc2)C1 (centres undefined) | inactive
23 | O=C(NC[C@H](O)CN1CCc2ccccc2C1)c1cc(NC2COC2)ncn1 | inactive
24 | C#C[C@]1(O)CC[C@H]2[C@@H]3CCC4=C/C(=N/O)CC[C@@H]4[C@H]3CC[C@@]21CC | inactive
25 | Cc1nn(C)c2c1C(c1ccc(C(F)(F)F)cc1)C(C#N)=C(N)O2 (centres undefined) | inactive

System: C33A
Test: Primary qHTS to identify gynecologic anti-cancer compounds using libraries of approved drugs and bioactive compounds (AID 1345084); also: nearly all actives have a fitted effect of over 55% in size; as to activity change, negative = cytotoxicity: % is scaled to controls: 0 for no effect and ±100 for the full control effect
Conditions: Gynecologic cancer cell panel viability, ATPlite luminescence, 48 h; series mostly up to 57.5 µM; activity change, negative = cytotoxicity: at the top concentration
Summary of the method: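 Five-point cytotoxicity, 48 h drug exposure at 37 C, 5% CO2, on cells seeded 16 h beforehand. ATP content read by ATPlite luminescence.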

Row | Structure (SMILES) | activity change, negative = cytotoxicity | Potency
26 | CC(=O)c1c(C)cc(O[C@@H]2O[C@H](CO)[C@@H](O)[C@H](O)[C@H]2O)cc1O | -1.22% [at 38.5 µM] | –
27 | Cc1onc(-c2ccccc2)c1C(=O)N[C@@H]1C(=O)N2[C@@H]1SC(C)(C)[C@@H]2C(=O)O | – | inactive
28 | CCC[C@@H]1C[C@@H](C(=O)N[C@@H]([C@H]2O[C@H](SC)[C@H](OP(=O)(O)O)[C@@H](O)[C@H]2O)[C@H](C)Cl)N(C)C1 | 1.21% [at 25.3 µM] | –
29 | COc1ncc(-c2ccc3c(Nc4cc(Oc5cc(F)cc(F)c5)cc(C(=O)O)c4)c(S(=O)(=O)NC4CC4)cnc3c2)c(OC)n1 | 9.17% | –
30 | CN1Cc2c(N)cccc2C(c2ccccc2)C1 (centres undefined) | 6.13% | –
31 | CCC(=O)O[C@]1(C(=O)CCl)[C@@H](C)C[C@H]2[C@@H]3C[C@H](F)C4=CC(=O)C=C[C@]4(C)[C@@]3(F)[C@@H](O)C[C@@]21C | 8.05% | –
32 | COc1c(C(CC(C)C)OC(C)=O)ccc(Oc2c(O)cc(C)cc2/C=C/C(C)=O)c1C(=O)O (centres undefined) | -4.43% [at 25.3 µM] | –
33 | C[C@@H]1C[C@H]2[C@@H]3CCC4=CC(=O)C=C[C@]4(C)[C@@]3(F)[C@@H](O)C[C@]2(C)[C@@]1(O)C(=O)COP(=O)(O)O | 11.1% | –
34 | COc1ccccc1CC(C(=O)O)N(C)C(=O)c1ccccc1 (centres undefined) | 0.0677% [at 38.5 µM] | –
35 | O=C(NC[C@H](O)CN1CCc2ccccc2C1)c1cc(NC2COC2)ncn1 | 10.1% | –
36 | N#Cc1ccnc(N2C(=O)CC[C@H]2C(=O)N(c2cncc(F)c2)[C@H](C(=O)NC2CC(F)(F)C2)c2ccccc2Cl)c1 | 8.06% | –
37 | CC(C)Nc1cc(-c2c[nH]c(C(=O)N[C@H](CO)c3cccc(Cl)c3)c2)c(Cl)cn1 | -7.76% | –
38 | Cc1ccc(C(=O)Nc2ccc(Oc3cc4cnn(C)c4cc3-c3cn[nH]c3)c(F)c2)c(=O)n1-c1ccc(F)cc1 | -17.5% | –
39 | O=C(/C=C/c1ccc(O)cc1)O[C@H]1[C@@H]2C=CO[C@@H](O[C@@H]3O[C@H](CO)[C@@H](O)[C@H](O)[C@H]3O)[C@@H]2[C@@]2(CO)O[C@@H]12 | -1.11% [at 25.3 µM] | –
40 | CON(C)C(=O)N1N=C(c2cc(F)ccc2F)S[C@@]1(CCCN)c1ccccc1 | -37% | –
41 | OCC1OC(Oc2cc(O)c3c(c2)OC(c2ccc(O)cc2)C(O)C3)C(O)C1O (centres undefined) | -0.0547% [at 25.3 µM] | –
42 | CC(c1c[nH]c2ccccc12)C(O)C(=O)O (centres undefined) | 6.22% | –
43 | CC(=O)c1cnc2ccc(-c3cc(Cl)c(O)c(Cl)c3)nc2c1NC1CCC(CN(C)C)CC1 (centres undefined) | – | 0.224 µM (active)
44 | NCc1ccc(OCCCc2sc(-c3ccc4c(c3)/C(=N/Nc3nc5ccccc5s3)CCC4)nc2C(=O)O)cc1 | 7.42% | –
45 | CCOc1cc2ncc(C#N)c(Nc3ccc(OCc4ccccn4)c(Cl)c3)c2cc1NC(=O)/C=C/CN(C)C | -27.2% [at 25.3 µM] | –

Row | Structure (SMILES) | activity change, negative = cytotoxicity | Potency
46 | COc1cc(N2CCC(O)CC2)ccc1Nc1cc(Nc2ccccc2S(=O)(=O)C(C)C)c2cc[nH]c2n1 | -2.29% [at 38.5 µM] | –
47 | Cc1c(-c2ccnn2C)cc(C(=O)NCc2ccc(S(C)(=O)=O)cn2)c(=O)n1-c1cccc(C(F)(F)F)c1 | – | inactive
48 | CCOc1c2c(c(OCC)c3ccccc13)C(=O)N(c1ccc(CC(=O)NS(=O)(=O)c3ccccc3)cc1)C2 | 18.6% | –
49 | COC1CC(=O)C23C(=O)NC(CC(C)C)C2C(C)C(C)=CC3/C=C(\C)CCC1O (centres undefined) | -28.4% [at 25.3 µM] | –
50 | C=CC1(C)CC(OC(=O)C(=C)C(O)COC(C)=O)C(C(=C)C(=O)OC)C(O)C1C(=C)CO (centres undefined) | 7.9% [at 25.3 µM] | –
51 | Cc1nn(C)c2c1C(c1ccc(C(F)(F)F)cc1)C(C#N)=C(N)O2 (centres undefined) | 4.41% | –
52 | CCC(C)(O)C(O)C(=O)OCc1ccc(O[C@@H]2O[C@H](CO)[C@@H](O)[C@H](O)[C@H]2O)cc1 (some centres undefined) | -9.3% [at 25.3 µM] | –
53 | NC(=O)[C@H]1CCCCc2c1[nH]c1ccc(Cl)cc21 | 19.7% [at 25.3 µM] | –
54 | Cc1nc2c(-c3cnc(N)nc3)nc(N3CCOCC3)nc2n1C(C)C | – | 1.41 µM (active)
55 | CCC[C@@H]1C[C@@H](C(=O)N[C@H](C(C)Cl)[C@H]2O[C@H](SC)[C@H](O)[C@@H](O)[C@H]2O)N(C)C1 (some centres undefined) | -9.18% | –
56 | CC(C)CC(=O)OC[C@H]1O[C@@](COC(=O)CC(C)C)(O[C@H]2O[C@H](CO)[C@@H](O)[C@H](O)[C@H]2OC(=O)CC(C)C)[C@@H](OC(=O)CC(C)C)[C@@H]1O | 9.51% [at 25.3 µM] | –
57 | CC(CO[C@@H]1O[C@H](COC(=O)/C=C/c2ccc(O)c(O)c2)[C@@H](O)[C@H](O)[C@H]1O)C1(O)COC(=O)C1 (some centres undefined) | -4.74% [at 25.3 µM] | –
58 | COc1cc(/C=C/C(=O)O[C@H]2[C@H](OC(=O)/C=C/c3cc(OC)c(O)c(OC)c3)O[C@H](CO[C@@H]3O[C@H](CO)[C@@H](O)[C@H](O)[C@H]3O)[C@@H](O)[C@@H]2O)ccc1O | 27.1% [at 25.3 µM] | –
59 | O=C(CCO[C@@H]1O[C@H](CO)[C@@H](O)[C@H](O)[C@H]1O)c1ccc(O)cc1 | 4.27% [at 38.5 µM] | –
60 | CC1NC(=O)C(Cc2c[nH]c3ccccc23)NC1=O (centres undefined) | 9.44% | –
61 | CC1=C2C(=O)O[C@@H](c3ccoc3)[C@]2(C)CCC1 | – | inactive
62 | Nc1ccn([C@@H]2C(F)=C(CO)[C@@H](O)[C@H]2O)c(=O)n1 | -24.4% | –
63 | CC1=CC(=O)OC(C)(CC(C)(O)C(=O)O)C1 (centres undefined) | 10.6% | –
64 | COc1ccc(C[C@H](N)C(=O)N[C@H]2[C@@H](O)[C@H](n3cnc4c(N(C)C)ncnc43)O[C@@H]2CO)cc1 | – | 2.82 µM (active)
